Test [1] in a line: SU-DIPG-VI glioma cell viability, MIPE4.0 library, CellTiter-Glo luminescence, qHTS (AID 1347066; cut-off not given, nearly all actives have AC50 up to about 30 µM;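 also: cells exposed to compound for 48 hours before readout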). The following applies: CellTiter-Glo ATP luminescence. In general terms: ATP-based viability assays read luminescence as a measure of living cells.
Test [2] can be described thus: sensitizers of A549 cells to miR-34 induction, primary screen, imaging, A549 dox-inducible miR-34, nuclei and caspase counts (AID 1347080). The following applies: A549 miR-34 inducible, Hoechst nuclei count, 48 h.
Test [3] in a line: survival rescue of mitochondrial mutant cells in low glucose, primary screen, MELAS cybrids, Rieske KO mouse fibroblasts, CellTiter-Glo (AID 1508586;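 active = mean z-score across replicates of 1.96 or higher in either the MELAS or the Rieske mutant cell line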;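 also: z relative to plate mean and SD of compound and empty wells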).
For test [4], the target named is NAD(+) hydrolase SARM1 (Homo sapiens) (UniProt Q6SZW1). The test can be described thus: SARM1 TIR NADase inhibitors, cell lysate, NAD-Glo luminescence (AID 1508614;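 active = compound whose remaining NAD level is above about 45 nM, limit read from the data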;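 also: higher remaining NAD means stronger inhibition of SARM1 NADase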). As to conditions: SAM-TIR HEK293T lysate NADase, at 1 µM, stronger effect = higher value.
Chain of NAD(+) hydrolase SARM1 (Homo sapiens) (Q6SZW1 whole entry, looked up): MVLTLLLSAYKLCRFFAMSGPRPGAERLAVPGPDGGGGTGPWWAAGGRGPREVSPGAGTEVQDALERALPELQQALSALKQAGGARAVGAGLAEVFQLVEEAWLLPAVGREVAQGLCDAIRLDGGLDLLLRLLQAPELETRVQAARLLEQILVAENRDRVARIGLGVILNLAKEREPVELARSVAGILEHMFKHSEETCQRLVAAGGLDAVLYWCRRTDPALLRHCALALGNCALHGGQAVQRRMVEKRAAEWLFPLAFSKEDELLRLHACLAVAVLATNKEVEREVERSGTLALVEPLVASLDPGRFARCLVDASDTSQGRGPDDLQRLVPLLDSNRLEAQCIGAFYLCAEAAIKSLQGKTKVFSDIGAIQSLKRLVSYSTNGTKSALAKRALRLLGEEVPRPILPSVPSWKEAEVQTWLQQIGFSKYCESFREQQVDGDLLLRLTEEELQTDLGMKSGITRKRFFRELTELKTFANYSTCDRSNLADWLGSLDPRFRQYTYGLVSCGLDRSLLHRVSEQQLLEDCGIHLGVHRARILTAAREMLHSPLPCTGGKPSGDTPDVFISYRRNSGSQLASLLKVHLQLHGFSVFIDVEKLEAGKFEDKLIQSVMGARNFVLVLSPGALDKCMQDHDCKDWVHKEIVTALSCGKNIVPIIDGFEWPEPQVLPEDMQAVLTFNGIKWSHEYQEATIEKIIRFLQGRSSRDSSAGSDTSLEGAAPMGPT
Test [5] can be described thus: viability rescue of complex I mutant cybrids, primary screen, cell-based, galactose medium, ATP luminescence (AID 1645843;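 active = z-score of at least 1.8 in each of two replicates, scored against plate mean and spread of sample wells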;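 also: positive z means more ATP and so rescue of galactose-driven cybrid death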). As to conditions: complex I mutant cybrid cells, 72 h, stronger effect = higher value.
Test [6] can be described thus: phospholipid biosynthesis inhibitors in animal cells, primary screen, cell-based, LOPAC library, screen 4 (AID 1347384; call rule not given here). As to conditions: phospholipid biosynthesis inhibition screen, at 10 µM.
The target of test [7] is Mitogen-activated protein kinase 7 (Homo sapiens) (UniProt Q13164). Put plainly: ERK5 transactivation activators in reporter cells, primary screen, cell-based, HTS (AID 1508626;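 active = luciferase signal above three times the same-plate solvent-only control wells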;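 also: luciferase driven by Gal4-ERK5 fusion binding five Gal4 sites before minimal TATA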). As to conditions: HeLa Gal4-ERK5 transactivation, 18 h, at 5 µM, stronger effect = higher value.
Chain of Mitogen-activated protein kinase 7 (Homo sapiens) (Q13164 whole entry, looked up, the tested form may be a part): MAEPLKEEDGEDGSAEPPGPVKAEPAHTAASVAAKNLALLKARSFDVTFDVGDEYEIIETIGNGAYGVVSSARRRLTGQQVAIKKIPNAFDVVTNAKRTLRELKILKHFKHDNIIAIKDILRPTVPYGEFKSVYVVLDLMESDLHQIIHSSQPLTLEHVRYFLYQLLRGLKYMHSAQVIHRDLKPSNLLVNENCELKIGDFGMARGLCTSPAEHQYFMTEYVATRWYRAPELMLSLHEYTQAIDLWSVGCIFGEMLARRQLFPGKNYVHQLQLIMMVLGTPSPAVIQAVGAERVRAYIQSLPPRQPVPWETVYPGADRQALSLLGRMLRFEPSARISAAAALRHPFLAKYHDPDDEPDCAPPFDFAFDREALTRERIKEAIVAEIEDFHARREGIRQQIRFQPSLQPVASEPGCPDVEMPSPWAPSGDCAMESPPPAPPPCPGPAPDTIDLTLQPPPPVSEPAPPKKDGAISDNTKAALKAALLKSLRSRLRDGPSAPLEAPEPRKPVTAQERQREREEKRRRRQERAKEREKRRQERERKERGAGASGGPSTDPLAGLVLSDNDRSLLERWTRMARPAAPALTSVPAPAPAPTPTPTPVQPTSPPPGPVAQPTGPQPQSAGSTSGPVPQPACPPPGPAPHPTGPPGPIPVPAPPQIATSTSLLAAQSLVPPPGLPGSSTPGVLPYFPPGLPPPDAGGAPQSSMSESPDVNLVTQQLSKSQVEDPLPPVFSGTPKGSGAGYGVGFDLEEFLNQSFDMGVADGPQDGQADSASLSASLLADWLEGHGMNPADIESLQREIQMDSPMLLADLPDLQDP
Setting [8] is: stronger effect = lower value, cell number ratio, induced over uninduced.
Setting [9] is: measured here: relative caspase fold change +Dox/-Dox.
Where [10] appears, read: measured here: total cells with miR-34 induction, stronger effect = lower value.
[11] abbreviates: measured here: total cells without miR-34 induction.
Setting [12] is: MELAS cybrid survival, CellTiter-Glo 48 h, stronger effect = higher value.
Where [13] appears, read: Rieske KO mouse fibroblast survival, CellTiter-Glo 72 h.

Values joined by “and” are separate entries in the source; they are usually repeats but may differ in a detail not shown here. Identical values can stand only once. Inconclusive results are not listed. Active and inactive are the calls of the source.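 The calls were made as follows, unless noted: active = compounds whose cell count with miR-34 switched on is under 0.7 times the count with it off; inactive = the rest.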

The source of these data is PubChem BioAssay.

On to `COC(=O)Nc1nc2ccc(S(=O)c3ccccc3)cc2[nH]1` (stereo not given), for which the outcome in test [1] was inactive. Also, the fold change is 1 (inactive) and 0.95 (inactive) and 1.02 (inactive) in test [2] (setting [8]); 0.565 and 3.46 and 0.832 in test [2] (setting [9]). The cell count is 5070 and 6690 and 5080 in test [2] (setting [10]); 5050 and 7040 and 4970 in test [2] (setting [11]). Further, the z-score in test [3] (setting [12]) is -0.274 (inactive) and -0.559 (inactive) and -0.178 (inactive); in test [3] (setting [13]) it was 0.754 and 0.142 and 0.645; in test [5], -0.185 (inactive). Besides, the remaining NAD in test [4] was 10 nM (inactive).
`CN1[C@@H]2CC[C@H]1CC(OC(=O)c1c[nH]c3ccccc13)C2` (stereo not given in full): the molecule was classed as inactive in test [1]. For the same molecule, the fold change in test [2] (setting [8]) is 0.918 (inactive) and 0.888 (inactive); in test [2] (setting [9]), 1.65 and 1.61. The cell count in test [2] (setting [10]) was 8920 and 10100; in test [2] (setting [11]), 9710 and 11400. Moreover, the z-score is 0.412 (inactive) in test [3] (setting [12]); 0.0805 in test [3] (setting [13]); -0.025 (inactive) and 0.755 (inactive) in test [5]. Besides, the remaining NAD in test [4] is 10 nM (inactive).
On to `CC(C)NCC(O)COc1ccc(COCCOC(C)C)cc1` (stereo not given), for which the molecule was called inactive in test [1] and in test [6]. The z-score was -0.423 (inactive) and -0.586 (inactive) in test [3] (setting [12]); 0.385 and -0.329 in test [3] (setting [13]); 0.495 (inactive) and 0.79 (inactive) and 0.73 (inactive) in test [5]. The remaining NAD in test [4] is 10 nM (inactive). In addition, the luciferase signal in test [7] was 84 AU (inactive).
For the molecule `CS(=O)(=O)c1ccc([C@@H](O)[C@@H](CO)NC(=O)C(Cl)Cl)cc1`, the outcome in test [1] was inactive. The fold change in test [2] (setting [8]) is 0.9 (inactive) and 0.984 (inactive); in test [2] (setting [9]), 1.05 and 2.01. In addition, the cell count is 7540 and 11000 in test [2] (setting [10]); 8380 and 11100 in test [2] (setting [11]). Also, the z-score in test [3] (setting [12]) was 0.78 (inactive); in test [3] (setting [13]), -3.27. For the same molecule, in test [4], the remaining NAD is 23 nM (inactive). For the same molecule, the luciferase signal in test [7] is 44 AU (inactive).
Consider `Cc1ncc([N+](=O)[O-])n1CCO`, for which the molecule was classed as inactive in test [1]. The z-score is -0.252 (inactive) and -0.693 (inactive) and 0.0516 (inactive) in test [3] (setting [12]); 0.34 and -0.0287 and -0.879 in test [3] (setting [13]); 1.04 (inactive) and 0.355 (inactive) in test [5]. In addition, the remaining NAD in test [4] is 10 nM (inactive). Further, in test [7], the luciferase signal is 56 AU (inactive).
Turning to `CCCC(C(=O)OCCN(CC)CC)(c1ccccc1)c1ccccc1`, the fold change in test [2] (setting [8]) is 0.769 (inactive) and 0.897 (inactive) and 0.979 (inactive); in test [2] (setting [9]), 1.28 and 1.07 and 2.3. The cell count is 4500 and 7370 and 10800 in test [2] (setting [10]); 5860 and 8210 and 11000 in test [2] (setting [11]). Also, in test [6], the result was inactive. For the same molecule, the z-score in test [3] (setting [12]) is -2.4 (inactive); in test [3] (setting [13]), 0.38; in test [5], -1.28 (inactive). Further, the remaining NAD in test [4] was 10 nM (inactive). Moreover, the luciferase signal in test [7] is 60 AU (inactive).
In the case of `CCN(CC)C(C)CN1c2ccccc2Sc2ccccc21` (stereo not given), the fold change in test [2] (setting [8]) was 1.11 (inactive) and 0.804 (inactive) and 0.894 (inactive); in test [2] (setting [9]), 1.02 and 1.63 and 0.788. Besides, the cell count in test [2] (setting [10]) is 9230 and 7320 and 9620; in test [2] (setting [11]), 8340 and 9100 and 10800. Moreover, in test [6], the result was inactive. Further, the z-score in test [3] (setting [12]) is -0.553 (inactive); in test [3] (setting [13]), -0.605; in test [5], -0.44 (inactive). For the same molecule, the remaining NAD in test [4] was 10 nM (inactive). Further, the luciferase signal in test [7] was 36 AU (inactive).
On to `C=CC(N)CCC(=O)O` (stereo not given), for which the fold change was 0.942 (inactive) and 0.866 (inactive) and 0.941 (inactive) in test [2] (setting [8]); 1.9 and 1.11 and 2.08 in test [2] (setting [9]). Further, the cell count in test [2] (setting [10]) is 9530 and 8830 and 11000; in test [2] (setting [11]), 10100 and 10200 and 11700. Besides, in test [6], the outcome was inactive. Moreover, the z-score in test [3] (setting [12]) is -0.0921 (inactive); in test [3] (setting [13]) it was 0.0881; in test [5], 0.155 (inactive). For the same molecule, the remaining NAD in test [4] was 10 nM (inactive). Besides, the luciferase signal in test [7] was 92 AU (inactive).
Turning to `Cc1nc2n(c(=O)c1CCN1CCC(c3noc4cc(F)ccc34)CC1)CCCC2`, the call in test [1] was inactive. The z-score is 1.35 (inactive) and -1.13 (inactive) and -0.64 (inactive) in test [3] (setting [12]); 0.0817 and 0.437 and -0.833 in test [3] (setting [13]); -1.22 (inactive) and -0.71 (inactive) in test [5]. Moreover, in test [4], the remaining NAD was 10 nM (inactive).
